According to PubChem BioAssay AID1845224 (National Center for Advancing Translational Sciences (NCATS), 2023):
Inconclusive results are not listed. A call without a number means that no potency is given here. Values without a mark were called inactive. The source made the active and inactive calls. The call rests on the fitted dose curve; in most records, active means well fitted curve in the direction sought with a large enough effect; inconclusive means small, poorly fitted or top-dose-only effect, or another doubt; inactive means no such curve, though single readings can be large or run the other way.
Potency means the concentration at half of the fitted maximal effect.

These molecules were tested on NanoLuc luciferase (engineered Oplophorus gracilirostris luciferase) (assay: Confirmatory Nanoluciferase (NLuc) qHTS assay for identification of artifact compounds.). Settings: secreted NLuc in S16 cell medium, luminescence, 5 min; series mostly up to 39 µM.
Summary of the method: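 Conditioned medium from NLuc-expressing S16 cells (diluted 1:55) as enzyme source; compounds 15 min at room temperature, then Nano-Glo substrate for 5 min. Luminescence normalized to no-enzyme and DMSO controls, fitted to 4-parameter Hill equation.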
`COC(=O)c1scc(-c2ccc(C)cc2)c1S(=O)(=O)Nc1cc(Cl)ccc1C` was tested, and the Potency was “inactive”. `O=C(Nc1ccc(Cl)c(Cl)c1)Nc1ncc(-c2ccncc2)s1` was tested, and the Potency was “inactive”. `CC(=O)Nc1ccc(Nc2nc3ccc(C)cc3n3nnnc23)cc1` was tested, and the Potency was “inactive”. `O=C(Nc1sc2c(c1-c1nc3ccccc3s1)CCNC2)C(F)F` was tested, and the Potency was “inactive”. `O=C(Nc1ccc(Br)cc1)c1cccc(C(=O)Nc2ccc(Br)cc2)c1` was tested, and the Potency was “inactive”. In the case of `Cc1ccc2[nH]c(CSc3nnc(C)s3)cc(=O)c2c1`, the Potency is reported as “inactive”. For `Clc1ccc(CNc2cc(-c3ccc4c(c3)OCO4)ncn2)cc1`, the Potency was “inactive”. For `CCc1ccc(Cn2c(CNS(=O)(=O)c3ccc(Cl)s3)nc3cccnc32)cc1`, the Potency was “inactive”. `C[C@@H]1C[C@H]2[C@@H]3CCC4=CC(=O)C=C[C@]4(C)[C@@]3(F)[C@@H](O)C[C@]2(C)[C@@]1(O)C(=O)CO` was tested, and the Potency was “inactive”. With `Cc1ccc(S(=O)(=O)c2nnn3c2nc(NCc2ccc(F)cc2)c2sccc23)cc1C` the Potency was “inactive”. With `CCC1Oc2ccccc2N(CC(=O)NCc2ccc(C)cc2)C1=O` (stereo unspecified) the Potency was “inactive”. For `N#C/C(=C\c1ccc(-c2cc(Cl)ccc2Cl)o1)C(=O)Nc1ccccc1C(=O)O`, the Potency was 12.2 µM (active). In the case of `CC(C)CCC[C@@H](C)[C@H]1CC[C@H]2[C@@H]3CC[C@@H]4C[C@H](O)CC[C@]4(C)[C@H]3CC[C@]12C`, the Potency is reported as “inactive”. In the case of `Oc1ccc(C2(c3ccc(O)cc3)CC3CC2C2CCCC32)cc1` (stereo unspecified), the Potency is reported as “inactive”. With `Fc1ccc(-c2cc(-c3nc(-c4ccc(Cl)cc4)no3)[nH]n2)cc1` the Potency was “inactive”. `COc1ccc(NC(=O)c2cnn3c(-c4ccccc4)cc(C)nc23)cc1` was tested, and the Potency was “inactive”. For `O=C(Oc1ccccc1Cl)c1cc(-c2ccc3c(c2)OCCO3)on1`, the Potency was 1.54 µM (active). Molecule `CC(C)C[C@H](NC(=O)[C@H](Cc1ccccc1)NC(=O)CNC(=O)CNC(=O)[C@@H](N)Cc1ccc(O)cc1)C(=O)N[C@@H](CCCN=C(N)N)C(=O)N[C@@H](CCCN=C(N)N)C(=O)N[C@@H](CCC(N)=O)C(=O)N[C@@H](Cc1ccccc1)C(=O)N[C@@H](CCCCN)C(=O)N[C@H](C(=O)N[C@H](C(=O)N[C@H](C(=O)O)[C@@H](C)O)C(C)C)C(C)C` has an activity change, negative = inhibition of 9.86% [at 4.32 µM]. In the case of `CCOC(=O)N1CCN(S(=O)(=O)N2CCCC(C(=O)NCc3cc(OC)ccc3OC)C2)CC1` (stereo unspecified), the Potency is reported as “inactive”. For `COc1ccc(CNC(=O)CCc2c(C)nc3c4cccnc4nn3c2C)cc1`, the Potency was “inactive”. With `COc1ccccc1CNC(=O)c1nn(-c2ccc(C)cc2)c(=O)c2c1c1ccccc1n2C` the Potency was “inactive”. In the case of `COc1ccc(CC(=O)Nc2nc3c(s2)CCCC3)cc1`, the Potency is reported as “inactive”. In the case of `COC(=O)C1=CO[C@@H](O[C@@H]2O[C@H](CO)[C@@H](O)[C@H](O)[C@H]2O)C2C(CO)=CCC12` (stereo partly specified), the Potency is reported as “inactive”. For `Cc1ccc(NC(=O)c2ccc(Br)cc2)c(C(=O)c2ccccc2)c1`, the Potency was “inactive”. `O=C(Nc1cc(-c2ccc(F)c(F)c2)no1)c1ccccc1F` was tested, and the Potency was “inactive”. For `COc1ccc(OC(=O)c2nc(SCc3ccccc3F)ncc2Cl)cc1`, the Potency was “inactive”. For `Cc1ccc(NC(=O)Cn2c(=O)n(CCC(=O)NCCc3ccccc3)c(=O)c3ccccc32)cc1`, the Potency was “inactive”. In the case of `COc1ccc(CCNC(=O)Cn2cc(C(=O)c3ccc(F)cc3)c(=O)c3ccc(C)nc32)cc1OC`, the Potency is reported as “inactive”. `CCSc1ncc(Cl)c(C(=O)Nc2c(C(=O)Nc3cccc(C)c3)oc3ccccc23)n1` was tested, and the Potency was “inactive”. For `Cc1ccc(S(=O)(=O)N2CCN(c3nc(-c4cccs4)nc4cccnc34)CC2)cc1`, the Potency was “inactive”. `CCOc1ccc(-c2cc(NC(=O)Nc3ccccc3Cl)c(C(=O)OC)s2)cc1` was tested, and the Potency was “inactive”.
